# For some assays here: Measured potencies and affinities stand elsewhere.
# Experiments:
# Design in all cases: scale not given: direction of the effect not stated beside the values
# [1] = biological target: Protein translocase subunit SecA (Escherichia coli (strain K12)) (UniProt P10408); assay: Assay to Identify E. coli SecA ATPase Inhibitors; assay type: functional; settings: 30 µM
# [2] = biological target: T1, Ubiquitin-activating enzyme e1, putative (Leishmania donovani (strain BPK282A1)) (UniProt E9BSI1); assay: Leishmania donovani Ubiquitin Activating Enzyme (LdE1); assay type: functional; settings: 30 µM
# T1 sequence (whole entry): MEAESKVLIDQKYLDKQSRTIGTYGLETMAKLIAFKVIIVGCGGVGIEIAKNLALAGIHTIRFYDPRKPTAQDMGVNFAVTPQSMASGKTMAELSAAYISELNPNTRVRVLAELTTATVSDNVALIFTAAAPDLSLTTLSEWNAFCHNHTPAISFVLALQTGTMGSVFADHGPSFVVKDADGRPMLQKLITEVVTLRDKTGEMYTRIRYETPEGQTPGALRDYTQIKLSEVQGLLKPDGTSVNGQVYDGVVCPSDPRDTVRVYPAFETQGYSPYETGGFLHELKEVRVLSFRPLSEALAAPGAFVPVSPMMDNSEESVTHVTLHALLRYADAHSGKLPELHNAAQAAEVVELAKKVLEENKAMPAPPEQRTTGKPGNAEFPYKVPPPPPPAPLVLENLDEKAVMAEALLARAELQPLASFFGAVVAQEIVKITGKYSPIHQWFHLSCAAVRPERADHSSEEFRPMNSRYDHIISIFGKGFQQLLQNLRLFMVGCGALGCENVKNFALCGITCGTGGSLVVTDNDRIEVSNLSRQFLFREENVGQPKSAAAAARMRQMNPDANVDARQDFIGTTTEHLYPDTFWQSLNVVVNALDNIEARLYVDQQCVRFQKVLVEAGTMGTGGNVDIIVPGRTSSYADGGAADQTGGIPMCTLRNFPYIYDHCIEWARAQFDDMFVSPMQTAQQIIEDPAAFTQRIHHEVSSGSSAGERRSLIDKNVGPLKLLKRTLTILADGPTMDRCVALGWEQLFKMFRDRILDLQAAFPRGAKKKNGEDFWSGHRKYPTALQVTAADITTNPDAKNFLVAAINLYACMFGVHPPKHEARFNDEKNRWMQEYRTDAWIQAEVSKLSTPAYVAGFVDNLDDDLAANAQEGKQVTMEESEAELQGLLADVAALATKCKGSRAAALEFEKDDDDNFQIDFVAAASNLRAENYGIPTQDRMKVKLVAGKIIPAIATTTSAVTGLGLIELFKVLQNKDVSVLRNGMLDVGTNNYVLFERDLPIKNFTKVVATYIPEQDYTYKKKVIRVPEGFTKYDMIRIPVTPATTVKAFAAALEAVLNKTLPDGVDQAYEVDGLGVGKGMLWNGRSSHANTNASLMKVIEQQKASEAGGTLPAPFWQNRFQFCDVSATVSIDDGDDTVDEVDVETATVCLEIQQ
# [3] = biological target: AMP-activated protein kinase, AMPK (Homo sapiens) (UniProt P54646+O43741+P54619+Q9UGJ0+Q9Y478+Q13131+Q9UGI9); assay: AMP-dependent Kinase enzyme assay. An in vitro enzyme assay that detects ADP turnover that is directly proportional to AMPK activity. This uses naive AMPK that is activated during the assay with MK-8722; assay type: functional; settings: 30 µM
# [4] = biological target: Sialic acid-binding Ig-like lectin 9 (Homo sapiens) (UniProt Q9Y336); assay: Hs-Siglec9 ALPHAscreen SOP 20170721; settings: 10 µM
# Chain of Sialic acid-binding Ig-like lectin 9 (Homo sapiens) (Q9Y336 whole entry): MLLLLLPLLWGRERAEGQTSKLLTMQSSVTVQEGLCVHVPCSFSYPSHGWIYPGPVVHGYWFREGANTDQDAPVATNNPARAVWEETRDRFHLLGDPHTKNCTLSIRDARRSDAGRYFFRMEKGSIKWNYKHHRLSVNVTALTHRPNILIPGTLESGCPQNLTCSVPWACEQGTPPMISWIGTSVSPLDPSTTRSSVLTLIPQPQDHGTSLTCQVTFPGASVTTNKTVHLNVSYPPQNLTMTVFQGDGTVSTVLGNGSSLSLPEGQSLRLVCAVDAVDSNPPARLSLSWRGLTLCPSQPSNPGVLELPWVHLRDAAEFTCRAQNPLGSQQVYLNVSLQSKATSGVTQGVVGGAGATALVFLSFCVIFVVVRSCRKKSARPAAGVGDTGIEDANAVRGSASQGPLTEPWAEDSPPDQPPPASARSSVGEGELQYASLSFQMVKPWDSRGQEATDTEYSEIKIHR
# Trypanosoma cruzi = assay: Trypanosoma cruzi phosphomannomutase and mannose-1-phosphate guanylyltransferase assay; assay type: functional; settings: 10 µM
# [5] = biological target: T2, Arginase-2, mitochondrial (Homo sapiens) (UniProt P78540); assay: in vitro enzyme assay to detect the production of urea directly proportional to the activity of Arginase II; assay type: functional; settings: 33.3 µM; further: in the data most compounds retested in dose-response had high values
# T2 sequence (whole entry): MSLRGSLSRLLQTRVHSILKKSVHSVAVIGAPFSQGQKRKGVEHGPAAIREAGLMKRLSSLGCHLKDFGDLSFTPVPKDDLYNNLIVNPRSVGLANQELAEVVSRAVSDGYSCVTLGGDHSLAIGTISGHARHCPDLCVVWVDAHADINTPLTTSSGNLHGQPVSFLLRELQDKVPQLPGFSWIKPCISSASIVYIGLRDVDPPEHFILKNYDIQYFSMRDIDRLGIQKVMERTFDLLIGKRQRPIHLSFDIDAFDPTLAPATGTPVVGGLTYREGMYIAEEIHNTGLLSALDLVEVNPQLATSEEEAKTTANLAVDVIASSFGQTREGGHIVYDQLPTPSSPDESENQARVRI
# [6] = biological target: T3, Proteasome subunit beta (Trypanosoma cruzi) (UniProt O96673); assay: Trypanosoma cruzi proteasome chymotrypsin-like activity (TcProtChymo) assay.; further: in the data most compounds retested in dose-response had high values; assay type: functional; settings: 9.37 µM
# T3 sequence (whole entry): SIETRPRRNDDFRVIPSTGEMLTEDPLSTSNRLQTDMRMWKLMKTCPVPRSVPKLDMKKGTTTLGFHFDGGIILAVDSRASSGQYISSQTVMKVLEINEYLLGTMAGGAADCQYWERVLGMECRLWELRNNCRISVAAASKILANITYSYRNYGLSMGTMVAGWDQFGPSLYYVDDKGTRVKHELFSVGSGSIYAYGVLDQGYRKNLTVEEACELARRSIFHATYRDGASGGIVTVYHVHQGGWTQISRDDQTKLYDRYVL
# Homo sapiens = organism: Homo sapiens; assay: To identify inhibition of the IFN signalling (Jak-Stat) pathway via expression of an eGFP reporter gene under the control of an IFN-stimulated response element (ISRE) containing MxA promoter.; assay type: functional; settings: 30 µM
# [7] = biological target: T4, Tyrosyl-tRNA synthetase, putative (Trypanosoma cruzi (strain CL Brener)) (UniProt Q4DSP6); assay: Trypanosoma cruzi tyrosyl tRNA synthetase (TcYRS) _High Tyrosine SOP; assay type: functional; settings: 30 µM; further: in the data most compounds retested in dose-response had high values
# T4 sequence (whole entry): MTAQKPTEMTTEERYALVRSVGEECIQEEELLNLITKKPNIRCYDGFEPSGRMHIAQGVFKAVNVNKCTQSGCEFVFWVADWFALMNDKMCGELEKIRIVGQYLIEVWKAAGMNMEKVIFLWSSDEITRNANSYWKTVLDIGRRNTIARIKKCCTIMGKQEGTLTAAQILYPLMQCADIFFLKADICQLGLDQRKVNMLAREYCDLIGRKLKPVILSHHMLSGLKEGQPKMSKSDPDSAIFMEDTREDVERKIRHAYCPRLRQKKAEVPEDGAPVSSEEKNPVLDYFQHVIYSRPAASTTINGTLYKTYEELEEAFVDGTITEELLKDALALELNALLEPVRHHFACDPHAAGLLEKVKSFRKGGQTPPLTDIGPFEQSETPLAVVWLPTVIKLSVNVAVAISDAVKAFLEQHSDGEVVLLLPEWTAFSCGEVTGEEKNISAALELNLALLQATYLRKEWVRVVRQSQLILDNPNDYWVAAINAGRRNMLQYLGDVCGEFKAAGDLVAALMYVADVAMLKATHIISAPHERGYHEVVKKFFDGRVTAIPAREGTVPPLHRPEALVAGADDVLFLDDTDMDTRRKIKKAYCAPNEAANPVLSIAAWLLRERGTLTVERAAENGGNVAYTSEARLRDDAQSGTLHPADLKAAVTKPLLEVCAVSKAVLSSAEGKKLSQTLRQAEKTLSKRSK
# [8] = biological target: T4, Tyrosyl-tRNA synthetase, putative (Trypanosoma cruzi (strain CL Brener)); assay: Trypanosoma cruzi tyrosyl tRNA synthetase (TcYRS) SOP; assay type: functional; settings: 30 µM
# [9] = biological target: Chromo domain-containing protein 1 (Saccharomyces cerevisiae (strain ATCC 204508 / S288c) (Baker's yeast)) (UniProt P32657); assay: ScCHD-1 Enzyme Inhibition Assay; assay type: functional; settings: 30 µM; further: in the data most compounds retested in dose-response had high values
# Chain of Chromo domain-containing protein 1 (Saccharomyces cerevisiae (strain ATCC 204508 / S288c) (Baker's yeast)) (P32657 whole entry, the tested form may be a part): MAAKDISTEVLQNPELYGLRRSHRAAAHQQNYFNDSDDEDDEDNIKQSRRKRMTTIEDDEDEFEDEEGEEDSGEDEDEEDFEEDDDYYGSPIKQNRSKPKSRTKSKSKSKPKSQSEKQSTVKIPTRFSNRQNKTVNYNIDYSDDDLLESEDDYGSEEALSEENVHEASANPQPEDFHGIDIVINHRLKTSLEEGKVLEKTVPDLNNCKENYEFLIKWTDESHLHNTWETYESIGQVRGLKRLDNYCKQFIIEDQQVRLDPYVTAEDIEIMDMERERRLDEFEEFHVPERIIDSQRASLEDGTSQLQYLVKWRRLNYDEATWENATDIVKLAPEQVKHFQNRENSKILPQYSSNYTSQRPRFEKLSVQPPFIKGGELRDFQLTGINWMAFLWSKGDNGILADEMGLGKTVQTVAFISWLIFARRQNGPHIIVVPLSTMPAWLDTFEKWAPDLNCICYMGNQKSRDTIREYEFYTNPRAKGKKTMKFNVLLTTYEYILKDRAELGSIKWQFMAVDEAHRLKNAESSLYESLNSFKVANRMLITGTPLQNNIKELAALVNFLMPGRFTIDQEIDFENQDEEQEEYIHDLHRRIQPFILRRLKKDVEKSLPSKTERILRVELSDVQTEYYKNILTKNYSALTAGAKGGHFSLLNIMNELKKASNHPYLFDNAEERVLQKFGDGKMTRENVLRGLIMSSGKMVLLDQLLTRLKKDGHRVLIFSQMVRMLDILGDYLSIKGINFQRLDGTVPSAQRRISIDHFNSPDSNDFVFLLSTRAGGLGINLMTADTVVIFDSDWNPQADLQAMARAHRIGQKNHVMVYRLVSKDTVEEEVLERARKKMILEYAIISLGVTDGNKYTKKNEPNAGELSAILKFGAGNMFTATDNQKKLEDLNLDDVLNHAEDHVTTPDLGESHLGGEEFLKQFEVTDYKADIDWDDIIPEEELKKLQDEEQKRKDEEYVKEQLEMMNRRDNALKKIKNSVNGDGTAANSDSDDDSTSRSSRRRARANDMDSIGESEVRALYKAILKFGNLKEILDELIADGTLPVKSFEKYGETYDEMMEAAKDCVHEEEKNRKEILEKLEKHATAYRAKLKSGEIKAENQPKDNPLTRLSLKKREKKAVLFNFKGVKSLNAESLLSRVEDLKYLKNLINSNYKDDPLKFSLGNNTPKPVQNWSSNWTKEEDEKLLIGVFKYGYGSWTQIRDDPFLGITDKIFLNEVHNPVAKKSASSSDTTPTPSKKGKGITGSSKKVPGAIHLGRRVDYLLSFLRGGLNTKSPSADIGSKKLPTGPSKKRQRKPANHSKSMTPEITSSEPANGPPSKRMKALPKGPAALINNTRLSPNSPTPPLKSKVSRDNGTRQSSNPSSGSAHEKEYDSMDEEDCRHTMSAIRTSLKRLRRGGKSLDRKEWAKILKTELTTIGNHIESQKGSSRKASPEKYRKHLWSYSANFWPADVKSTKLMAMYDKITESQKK
# Chain of Protein translocase subunit SecA (Escherichia coli (strain K12)) (P10408 whole entry): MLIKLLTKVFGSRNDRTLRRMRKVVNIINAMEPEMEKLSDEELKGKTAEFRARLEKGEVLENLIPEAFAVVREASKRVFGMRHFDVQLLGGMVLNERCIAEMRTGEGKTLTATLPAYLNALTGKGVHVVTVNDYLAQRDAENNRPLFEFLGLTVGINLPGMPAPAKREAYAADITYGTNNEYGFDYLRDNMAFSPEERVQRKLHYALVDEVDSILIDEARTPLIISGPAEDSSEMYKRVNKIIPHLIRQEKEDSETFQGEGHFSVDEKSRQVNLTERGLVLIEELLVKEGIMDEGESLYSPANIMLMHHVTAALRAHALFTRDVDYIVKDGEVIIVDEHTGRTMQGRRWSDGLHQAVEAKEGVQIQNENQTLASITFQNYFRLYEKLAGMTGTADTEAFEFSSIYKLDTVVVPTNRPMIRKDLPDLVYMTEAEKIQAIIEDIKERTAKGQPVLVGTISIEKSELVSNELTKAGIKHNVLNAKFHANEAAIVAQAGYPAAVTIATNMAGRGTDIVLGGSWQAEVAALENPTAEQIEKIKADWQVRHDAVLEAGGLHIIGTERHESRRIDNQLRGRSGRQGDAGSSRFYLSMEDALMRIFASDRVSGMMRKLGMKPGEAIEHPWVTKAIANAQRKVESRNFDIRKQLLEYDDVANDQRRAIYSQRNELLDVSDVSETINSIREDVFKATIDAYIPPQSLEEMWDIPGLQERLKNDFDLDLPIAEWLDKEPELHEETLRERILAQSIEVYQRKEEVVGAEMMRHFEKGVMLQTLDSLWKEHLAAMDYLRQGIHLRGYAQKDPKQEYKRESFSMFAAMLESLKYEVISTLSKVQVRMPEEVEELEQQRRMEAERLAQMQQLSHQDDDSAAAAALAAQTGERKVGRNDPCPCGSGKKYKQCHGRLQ
smiles,measurement,setting,value
CCC(=O)Nc1nnc(CCCOc2ccccc2)s1,Percent Effect,[1],-6.68%
same,Percent Effect,[2],-1.33%
same,Percent Effect,[3],6.74%
same,Percent Effect,[4],2.25%
same,Percent Effect,Trypanosoma cruzi,1.77%
same,Percent Effect,[5],-9.68%
same,Percent Effect,[6],10.3%
same,Percent Effect,Homo sapiens,-7.47%
same,Percent Effect,[7],7.41%
same,Percent Effect,[8],5.13%
same,Percent Effect,[9],-0.786%
Cc1cnn(CCNCc2csc(-c3ccc4c(c3)OCO4)n2)c1,Percent Effect,[1],-4.64%
same,Percent Effect,[2],-13.2%
same,Percent Effect,[3],-1.92%
same,Percent Effect,[4],-4.07%
same,Percent Effect,Trypanosoma cruzi,-5.83%
same,Percent Effect,[5],2.68%
same,Percent Effect,[6],11.2%
same,Percent Effect,Homo sapiens,24%
same,Percent Effect,[7],1.47%
same,Percent Effect,[8],4.88%
same,Percent Effect,[9],18%
CC(NC(N)=O)C(=O)N1CCCN(Cc2nccn2C(C)C)CC1 (stereo not given),Percent Effect,[1],-1.61%
same,Percent Effect,[2],1.27%
same,Percent Effect,[3],7.49%
same,Percent Effect,[4],0.743%
same,Percent Effect,Trypanosoma cruzi,-1.13%
same,Percent Effect,[5],-4.09%
same,Percent Effect,[6],2.74%
same,Percent Effect,Homo sapiens,-2.71%
same,Percent Effect,[7],0%
same,Percent Effect,[8],2.53%
same,Percent Effect,[9],-3.12%
O=C(NCc1ccccc1)c1nnc2ccc(N3CCOCC3)cc2n1,Percent Effect,[1],-4.99%
same,Percent Effect,[2],-1.33%
same,Percent Effect,[3],67.7%
same,Percent Effect,[4],2.19%
same,Percent Effect,Trypanosoma cruzi,-3.73%
same,Percent Effect,[5],-10.4%
same,Percent Effect,[6],14.1%
same,Percent Effect,Homo sapiens,4.89%
same,Percent Effect,[7],6.35%
same,Percent Effect,[8],7.69%
same,Percent Effect,[9],-13.2%
O=C(Nc1cccnc1)[C@H]1C[C@@H]2CCN(c3nncs3)C[C@H]2O1,Percent Effect,[1],-0.711%
same,Percent Effect,[2],5.41%
same,Percent Effect,[3],-5.74%
same,Percent Effect,[4],-1.47%
same,Percent Effect,Trypanosoma cruzi,2.54%
same,Percent Effect,[5],-2.08%
same,Percent Effect,[6],10.4%
same,Percent Effect,Homo sapiens,4.24%
same,Percent Effect,[7],10.9%
same,Percent Effect,[8],13.4%
same,Percent Effect,[9],-4.77%
Cn1cc(N2CC3(CCN(S(=O)(=O)C4CC4)C3)CC2=O)cn1 (stereo not given),Percent Effect,[1],-2.73%
same,Percent Effect,[2],18.7%
same,Percent Effect,[3],-7.51%
same,Percent Effect,[4],-0.00481%
same,Percent Effect,Trypanosoma cruzi,3.09%
same,Percent Effect,[5],-11.3%
same,Percent Effect,[6],10.6%
same,Percent Effect,Homo sapiens,-1.37%
same,Percent Effect,[7],7.29%
same,Percent Effect,[8],27.5%
same,Percent Effect,[9],-13.5%
Cc1nc(C)n(CC2CN(Cc3cccnc3)CCO2)n1 (stereo not given),Percent Effect,[1],-3.52%
same,Percent Effect,[2],21.1%
same,Percent Effect,[3],-7.06%
same,Percent Effect,[4],-5.07%
same,Percent Effect,Trypanosoma cruzi,-2.33%
same,Percent Effect,[5],2.52%
same,Percent Effect,[6],6.85%
same,Percent Effect,Homo sapiens,-13.4%
same,Percent Effect,[7],9.36%
same,Percent Effect,[8],23.5%
same,Percent Effect,[9],-5.32%
Cc1csc(C2CCCN(C(=O)c3cc(Cl)c[nH]3)C2)n1 (stereo not given),Percent Effect,[1],-4.24%
same,Percent Effect,[2],5.41%
same,Percent Effect,[3],-0.992%
same,Percent Effect,[4],9.99%
same,Percent Effect,Trypanosoma cruzi,-5%
same,Percent Effect,[5],-2%
same,Percent Effect,[6],3.96%
same,Percent Effect,Homo sapiens,19%
same,Percent Effect,[7],14.3%
same,Percent Effect,[8],13.6%
same,Percent Effect,[9],-2.75%
CCc1nc(CN(C)C2CCN(Cc3cnc(C)cn3)C2)no1 (stereo not given),Percent Effect,[1],0.722%
same,Percent Effect,[2],27.9%
same,Percent Effect,[3],-1.25%
same,Percent Effect,[4],-16.7%
same,Percent Effect,Trypanosoma cruzi,5.38%
same,Percent Effect,[5],-3.42%
same,Percent Effect,[6],15.5%
same,Percent Effect,Homo sapiens,26.6%
same,Percent Effect,[7],8.37%
same,Percent Effect,[8],21.5%
same,Percent Effect,[9],-17%
COc1ccc(CN2CCc3ncnc(C4CCOC4)c3CC2)cc1 (stereo not given),Percent Effect,[1],-3.47%
same,Percent Effect,[2],5.33%
same,Percent Effect,[3],-1.49%
same,Percent Effect,[4],-6.97%
same,Percent Effect,Trypanosoma cruzi,5.41%
same,Percent Effect,[5],-40.3%
same,Percent Effect,[6],5.13%
same,Percent Effect,Homo sapiens,13.6%
same,Percent Effect,[7],0%
same,Percent Effect,[8],7.5%
same,Percent Effect,[9],-7.3%

# — ChEMBL document CHEMBL3988442, “University of Dundee, Small-Polar-MMV Screening Library” (2021)
